A short description of experiment [1]: NCI Yeast Anticancer Drug Screen. Data for the rad50 strain (AID 155).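 Further: 0% = growth of vehicle-only cultures of the same strain.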 The following applies: S. cerevisiae rad50 strain growth inhibition, active compounds read high; at 50.0 µM unless noted. The method, boiled down: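 Compounds were tested on a yeast strain with an engineered DNA damage repair alteration; the reported value is growth inhibition normalised to vehicle treatment.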

A short description of experiment [2]: NCI Yeast Anticancer Drug Screen. Data for the mec2-1 strain (AID 157). The following applies: S. cerevisiae mec2-1 strain, active compounds read high; at 50.0 µM unless noted. The method, boiled down:
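Using mec2-1 yeast: add compound, measure growth, express inhibition versus vehicle-treated cultures.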

Experiment [3] can be described thus: NCI Yeast Anticancer Drug Screen. Data for the sgs1 mgt1 strain (AID 161).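 Further: 0% = growth of cultures given vehicle only.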 The following applies: S. cerevisiae sgs1 mgt1 strain, active compounds read high; at 50.0 µM unless noted. The method, boiled down: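 Percent growth inhibition was derived by comparing compound-exposed mutant yeast with vehicle-exposed cultures. The strain carries alterations in DNA damage repair.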

Experiment [4] can be described thus: NCI Yeast Anticancer Drug Screen. Data for the cln2 rad14 strain (AID 165).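 Further: 0% = growth equal to vehicle treated cultures.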 The note with it: S. cerevisiae cln2 rad14 strain, active compounds read high; at 50.0 µM unless noted. The method, boiled down: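 Yeast strain cln2 rad14, bearing defects in cell cycle control and DNA repair, serves as the test system; values reflect growth inhibition compared with vehicle.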

Experiment [5] can be described thus: NCI Yeast Anticancer Drug Screen. Data for the bub3 strain (AID 167). The note with it: S. cerevisiae bub3 mutant strain, active compounds read high; at 50.0 µM unless noted. The essentials: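 Growth of a checkpoint-deficient yeast mutant is measured after compound exposure. Values represent inhibition relative to vehicle.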
Experiment [6] is described as follows: NCI Yeast Anticancer Drug Screen. Data for the mlh1 rad18 strain (AID 175). The following applies: S. cerevisiae mlh1 rad18 strain growth inhibition, active compounds read high; at 50.0 µM unless noted. The essentials: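 Steps: expose repair-defective yeast to compound; measure growth; express inhibition against vehicle-treated controls.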

The structures appear in SMILES notation. Values joined by “and” are separate entries in the source; they are usually repeats but may differ in a detail not shown here. Identical values can stand only once. The panel holds about 79,000 compounds, 15% with a hit somewhere; the sample as a whole holds those more often. Unmarked numbers belong to inactive results. Active and inactive are the calls of the source. No stated cut-off is given here; in the data, active means growth inhibition above about 70%; inactive means the rest. Where a SMILES comes first, the peptide text is derived from it. [ ]: non-standard residue; d: D form. The star is where a group is joined. ξ: configuration not given here. ξF = NC(Cc1ccccc1)C(=O)O; Cbz = O=C(OCc1ccccc1)*; Aib = CC(C)(N)C(=O)O

Consider `O=C1CC(Cc2n[nH]c3c2CCCC3)CC(=O)N1`, for which the growth inhibition was 4.2% in experiment [1]; 3.8% in experiment [2]; -4.8% in experiment [3]; 7.35% in experiment [4]; -2.15% in experiment [5]; -7.75% in experiment [6].

`CSc1cccc(NC(=S)NC(=O)c2ccccc2)c1`: the growth inhibition in experiment [1] was -0.25%; in experiment [2], -8.15%; in experiment [3], -0.65%; in experiment [4], -2.4%; in experiment [5], 2.55%; in experiment [6] it was -17.4%.

With `C(/C=C/c1ccccc1)=Nc1ccc(SSc2ccc(N=C/C=C/c3ccccc3)cc2)cc1`, the growth inhibition in experiment [1] is 38.2%; in experiment [2], 6.25%; in experiment [3] it was 4.65%; in experiment [4] it was -13%; in experiment [5] it was -3.05%; in experiment [6], 27.9%.

For `C/C(=N\O)C(=O)c1ccc(C)cc1`, the growth inhibition is -0.05% in experiment [1]; -12.7% in experiment [2]; 2.2% in experiment [3]; -30.6% in experiment [4]; -22.7% in experiment [5]; -8.7% in experiment [6].

Take `O=C1C(=O)c2ccccc2C(O)=C1CN1CCOCC1`: the growth inhibition was 31.6% in experiment [1]; 32.1% in experiment [2]; 14.4% in experiment [3]; 4.65% in experiment [4]; 28% in experiment [5]; 8.85% in experiment [6].

For the compound `CCOCC(Br)C(OCC)OCC` (stereo not given), the growth inhibition in experiment [1] was 19.2%; in experiment [2] it was -6.65%; in experiment [3], 8.15%; in experiment [4] it was 20.9%; in experiment [5], 0.45%; in experiment [6] it was 26.1%.

With `COC(=O)C(C)(C)NC(=O)C(Cc1ccccc1)NC(=O)C(C)(C)NC(=O)OCc1ccccc1` (stereo not given) (Cbz-[Aib]-[ξF]-[Aib]-OMe), the growth inhibition in experiment [1] is 18.9%; in experiment [2], 4.8%; in experiment [3], -6.2%; in experiment [4], 23.1%; in experiment [5], 12.4%; in experiment [6], -1.2%.

Consider `Cc1cc(N(CCCCl)CCCCl)ccc1C=Nc1cc(Cl)c(O)c(Cl)c1`, for which the growth inhibition is 71.8% (active) in experiment [1]; 6.15% in experiment [2]; 84.8% (active) in experiment [3]; -13.9% in experiment [4]; 53% in experiment [5]; 57.2% in experiment [6].

In the case of `CCOC(=O)c1ccc(NC(=O)Nc2cc(Cl)ccc2C)cc1`, the growth inhibition is 38.9% in experiment [1]; 8.45% in experiment [2]; 16.1% in experiment [3]; 6.4% in experiment [4]; 36.2% in experiment [5]; 25.4% in experiment [6].

As for `O=C(CS(=O)(=O)c1ccccc1)c1ccccc1`, the growth inhibition in experiment [1] was -14.4% and 14.6%; in experiment [2], -18.9% and 13.1%; in experiment [3], -6.05% and 12.6%; in experiment [4] it was 8.75% and 1.5%; in experiment [5], 0.55% and 29.9%; in experiment [6], -29.9% and 28.3%.

Turning to `Cc1cn(C2CC(ON)C(CO)O2)c(=O)[nH]c1=O` (stereo not given), the growth inhibition in experiment [1] was -8.1%; in experiment [2], -1.15%; in experiment [3] it was 23.2%; in experiment [4] it was 13.9%; in experiment [5] it was 6.25%; in experiment [6] it was -48%.

As to `CC(C)(C)OC(=O)NCCCCC(N)C(N)=O` (stereo not given), the growth inhibition was -19.6% in experiment [1]; -32.2% in experiment [2]; -31.9% in experiment [3]; 15.8% in experiment [4]; 5.15% in experiment [5]; -1.95% in experiment [6].

Turning to `C[N+]1(CCN[N+]2(C)CCCCC2)CCc2ccccc2C1` (stereo not given), the growth inhibition is -5.55% in experiment [1]; -14.7% in experiment [2]; -44.5% in experiment [3]; -20.3% in experiment [4]; -39.3% in experiment [5]; -3.25% in experiment [6].

Take `CC(C)C1Oc2ccc(Br)cc2C1O` (stereo not given): the growth inhibition in experiment [1] was 11.2%; in experiment [2], 8.15%; in experiment [3], 2.25%; in experiment [4] it was -13.1%; in experiment [5] it was 18.7%; in experiment [6] it was 5.6%.

On to `CN(C)C(n1cc2c(c1)-c1ccc(Cl)cc1C(c1ccccc1F)=NC2)n1cc2c(c1)-c1ccc(Cl)cc1C(c1ccccc1F)=NC2`, for which the growth inhibition is 11.8% in experiment [1]; -8.8% in experiment [2]; 1% in experiment [3]; 7.8% in experiment [4]; -7.55% in experiment [5]; -22.9% in experiment [6].

Take `Cc1ccc(NC(=O)Oc2ccc(C#N)cc2)c(C)c1`: the growth inhibition in experiment [1] was 7.45%; in experiment [2] it was -22.8%; in experiment [3] it was -0.9%; in experiment [4], 2.05%; in experiment [5], -3.35%; in experiment [6] it was 8.9%.

`NC(N)=NS(=O)(=O)c1ccc(NCc2c3ccccc3nc3ccccc23)cc1`: the growth inhibition is 41.2% in experiment [1]; 26.9% in experiment [2]; 38.4% in experiment [3]; 6.75% in experiment [4]; 46.5% in experiment [5]; 38.1% in experiment [6].

Regarding `CC(C)(C)C1C=C(Sc2ccccc2)C(=O)O1` (stereo not given), the growth inhibition in experiment [1] was 28.8%; in experiment [2], 7.3%; in experiment [3], 6.25%; in experiment [4], 1.8%; in experiment [5], 61.2%; in experiment [6] it was 30.1%.

On to `CCOC(=O)c1c(C(=O)OCC)c2cccn2c2c1cnn2-c1ccccc1`, for which the growth inhibition in experiment [1] was -0.85%; in experiment [2] it was 1.65%; in experiment [3], 5.1%; in experiment [4], 5.55%; in experiment [5] it was -20.8%; in experiment [6] it was -2.55%.

As to `O=C1CSC(c2c[nH]c3ccccc23)N1c1ccc(Cl)cc1` (stereo not given), the growth inhibition in experiment [1] was -33.9%; in experiment [2], -25.5%; in experiment [3] it was -46.2%; in experiment [4] it was -3.55%; in experiment [5], -28.9%; in experiment [6], -30.4%.

Values taken from PubChem BioAssay (NCI).
